Screens from PubChem BioAssay.
This is one part of a sample in which hits are shown more often than they occur.
MITF inh: blocks MITF activity. TRPM1 promoter luciferase, luminescence, 24 h. inhibition, % (concentration not given with the values). AID 2240. 37,000 tested, 0.28% active; in the data active = inhibition above about 85%; inconclusive = no clear call, values can overlap the other calls; inactive = below about 68%;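 also: human melanocyte line stably carrying TRPM1 promoter luciferase reporter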
Shh pathway inh: Sonic Hedgehog pathway inhibition | Shh-LIGHT2 Gli-luciferase reporter, 30 h | inhibition, % (no concentration beside the values) | 22,000 tested, 2.1% active | AID 2313;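 active = mean inhibition across valid replicates above about 65%, limit read from the data; inconclusive = mean under the limit, yet half or more replicates past it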;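 also: pathway switched on by Shh-conditioned medium diluted 1 in 25 in low serum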
YB-1 expr inh: YB-1 expression inhibition | U2OS, qRT-PCR YB-1 vs CDIP delta delta Cp, 16 h; hits give high values; zero = DMSO, each unit about twofold | delta delta Cp (YB-1 minus CDIP) (concentration not given with the values) | 30,000 tested, 0.37% active | AID 434959;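 active = delta delta Cp rounded down to an integer at or above 3, about 3 SD of DMSO wells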;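 also: higher means less YB-1 transcript or more CDIP transcript relative to DMSO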
PD-1 reversal: activators reversing PD-1 mediated T-cell inhibition; activation, % (test concentration not listed); primary human CD4 T cells, PD-L1 beads, CellTiter-Glo 96 h; 29,000 tested, under 10 active; AID 2316; call rule not given here;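 also: 0% = median vehicle wells and 100% = positive control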
Active calls of the source: *; ? = inconclusive; . = no result shown; ! = a repeat was not active.

SMILES	MITF inh	Shh pathway inh	YB-1 expr inh	PD-1 reversal
CO[C@@]12[C@@H]3NC3CN1C1=C(C(=O)C(N)=C(C)C1=O)[C@@H]2COC(N)=O (stereo partly specified)	33.2	67.2*	1.33	.
Cc1cccc(NC(=O)c2cccc(C(=O)Nc3cccc(C)c3)c2)c1	-13.4	-51.0	-0.238	0.1
Oc1ccc(/C=C/c2cc(O)cc(O)c2)cc1	100.7*	?	0.133	.
N#CCS(=O)c1ccccc1 (stereo unspecified)	-7.6	-26.7	0.119	0.6
Cc1ccc(-c2nc3ccccc3[nH]2)cc1NC(=O)COc1cccc([N+](=O)[O-])c1	-4.4	.	.	-1.4
COc1ccccc1OCC(=O)Nc1cccc(-c2nnc(-c3ccccc3)o2)c1	-99.5	.	.	0.7
C[C@@H]1CCCCO[C@@H](CN(C)S(=O)(=O)c2cccs2)[C@@H](C)CN([C@H](C)CO)C(=O)c2cc(NS(=O)(=O)c3cccs3)ccc2O1	-8.4	.	0.0823	.
CCOC(=O)c1c(CSc2nc(C)ccc2C#N)oc2ccc(OC(C)=O)cc12	66.3	99.8*	-0.554	-2.3
CCN1/C(=C/C2=CC(=O)CC(C)(C)C2)Sc2ccccc21	49.3	81.6*	0.215	-1.5
CC1(C)CC[C@@]2(C(=O)O[C@@H]3O[C@H](CO)[C@@H](O)[C@H](O)[C@H]3O)C(C1)C1=CCC3[C@@]4(C)CC[C@@H](O[C@@H]5O[C@H](C(=O)O)[C@@H](O[C@@H]6OC[C@@H](O)[C@H](O)[C@H]6O)[C@H](O)[C@H]5O)C(C)(C)C4CC[C@@]3(C)[C@]1(C)C[C@H]2O (stereo partly specified)	-8.0	-9.7	-0.126	0.4
CNC[C@H]1Oc2ccc(NC(=O)Nc3ccc(C(F)(F)F)cc3)cc2CC(=O)N([C@H](C)CO)C[C@H]1C	7.7	8.5	0.0241	-0.9
CC1CCN(CC(O)COc2c(F)cc(Br)cc2F)CC1 (stereo unspecified)	0.2	16.4	-0.0694	-0.4
CSc1nc(C)nc(N/C=C(\C#N)S(=O)(=O)c2ccc(C)cc2)n1	-9.3	.	0.202	-0.3
C[C@H](CO)N1C[C@H](C)[C@H](CN(C)S(=O)(=O)c2ccc(Cl)cc2)Oc2c(NC(=O)c3ccc(-c4nccs4)cc3)cccc2C1=O	13.5	94.6*	-0.399	-1.4
C=C1C(=O)O[C@H]2C1C[C@@H](OC(C)=O)[C@@]1(C)[C@@H](OC(C)=O)C[C@@H](OC(C)=O)C(=C)[C@H]21 (stereo partly specified)	10.5	50.9	-0.159	-12.6
C[C@@H]1CCCCO[C@H](CN(C)S(=O)(=O)c2ccc(Cl)cc2)[C@@H](C)CN([C@H](C)CO)C(=O)c2cc(NS(=O)(=O)c3ccc(Cl)cc3)ccc2O1	35.5	13.8	-0.0301	.
Cc1noc(C)c1NC(=O)N(C)C[C@H]1Oc2ccc(NS(=O)(=O)c3ccccc3)cc2CC(=O)N([C@@H](C)CO)C[C@@H]1C	-26.9	-4.2	-0.0893	.
NC(N)=NN=Cc1c(Cl)cccc1Cl	0.1	65.3*	-0.131	.
C[C@H](CO)N1C[C@H](C)[C@@H](CN(C)Cc2ccc(Oc3ccccc3)cc2)Oc2ccc(NC(=O)Cc3ccccc3)cc2C1=O	6.2	.	0.249	-1.1
O=C(COc1ccc(Br)cc1)Nc1cccc(NC(=O)c2ccc(Cl)cc2Cl)c1	-0.5	.	.	0.5
COc1cc(O)c(Cc2ccccc2O)c(O)c1C(=O)CCc1ccccc1	75.5	30.5	0.141	-0.2
O=C1C=CC(=C(c2ccc(O)cc2)c2ccc(O)cc2)C=C1	68.0	65.6*	0.145	.
OC(CN1CCNCC1)Cn1c2ccc(Br)cc2c2cc(Br)ccc21 (stereo unspecified)	-13.2	78.1*!	0.348	-11.9
Cc1noc(C)c1NC(=O)Nc1ccc2c(c1)C(=O)N([C@H](C)CO)C[C@H](C)[C@@H](CN(C)Cc1ccc(Cl)c(Cl)c1)OCCCC[C@@H](C)O2	3.8	9.9	6.11*	.
Oc1c(C(c2ccncc2)N2CCCC2)ccc2cccnc12 (stereo unspecified)	20.8	35.2	-0.505	-4.4
SMILES	MITF inh	Shh pathway inh	YB-1 expr inh	PD-1 reversal
CCOC(=O)c1c(CN(CC)CC)oc2ccc(OC)cc12	-2.3	28.4	0.148	0.4
C[C@H](CO)N1C[C@H](C)[C@H](CN(C)S(=O)(=O)c2ccccc2)Oc2c(NC(=O)Nc3ccc(F)cc3)cccc2C1=O	8.7	70.5*	-0.592	.
Cc1ccc(S(=O)(=O)N(C)C[C@@H]2Oc3c(NC(=O)Nc4ccccc4)cccc3C(=O)N([C@H](C)CO)C[C@@H]2C)cc1	32.1	120.9*	-0.506	-3.8
C[C@@H]1CCCCO[C@@H](CN(C)S(=O)(=O)c2ccc(Cl)cc2)[C@@H](C)CN([C@H](C)CO)C(=O)c2cc(NS(=O)(=O)c3ccc(Cl)cc3)ccc2O1	53.4	71.0*	-0.855	.
Cc1ccc(-c2nc3ccccc3[nH]2)cc1NC(=O)COc1ccccc1[N+](=O)[O-]	85.6*	.	.	-14.5
CNC[C@H]1Oc2ccc(NC(=O)c3ccncc3)cc2C(=O)N([C@H](C)CO)C[C@H]1C	-0.3	-9.5	-0.0721	-0.3
N#C/C(=C\c1ccc(O)c(O)c1)C(=O)c1ccc(O)c(O)c1	-3.0	39.8	-0.239	1.3
C[C@H]1CN([C@@H](C)CO)C(=O)c2cccc(NC(=O)C3CCCCC3)c2O[C@H]1CN(C)S(=O)(=O)c1ccc(Cl)cc1	7.7	98.4*	0.162	0.1
CCC(=O)[C@@]1(C)[C@H](C)C[C@H]2[C@@H]3CCC4=CC(=O)C=C[C@]4(C)[C@H]3[C@@H](O)C[C@@]21C	-12.5	64.7*	0.284	.
C=C1C(=O)O[C@H]2C3=C(C)CCC[C@]3(C)C(=O)C[C@@H]12	78.3	76.1*	-0.036	-35.2
C=C1C(=O)O[C@@H]2C=C(C)[C@@H]3CC[C@@](C)(O)[C@@H]3C[C@H]12	-0.7	9.9	0.0735	-0.1
C[C@H](CO)N1C[C@H](C)[C@H](CN(C)S(=O)(=O)c2ccc(Cl)cc2)Oc2ccc(NC(=O)Nc3ccc4c(c3)OCO4)cc2C1=O	-9.3	20.7	-0.115	-0.8
